In article PMC4081100, “A DNA-binding-site landscape and regulatory network analysis for NAC transcription factors in Arabidopsis thaliana”:

Assays:
Experiment in all cases: universal protein binding microarray (PBM); transcription factors of Arabidopsis thaliana; high values mean tight binding
GST-ANAC092(1-176) = biological target: T1, GST-ANAC092(1-176) (Arabidopsis thaliana, UniProt Q9FKA0 1-176); settings: protein: recombinant; tags: GST; chain copies: 2; dsDNA, one strand shown
T1 sequence: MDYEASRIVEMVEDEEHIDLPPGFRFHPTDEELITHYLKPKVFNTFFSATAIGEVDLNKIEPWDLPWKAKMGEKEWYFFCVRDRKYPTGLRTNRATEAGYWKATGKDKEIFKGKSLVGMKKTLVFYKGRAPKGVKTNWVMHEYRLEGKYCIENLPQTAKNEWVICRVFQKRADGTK
In short: (§1)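 GST-tagged NAC-domain, full-length or DNA-binding-domain proteins were induced in cells, with zinc acetate added for zinc-finger proteins. They were purified on glutathione–Sepharose 4B and quantified by A280 or anti-GST western blot. Each was applied at 200 to 500 nM final, in duplicate, to custom all-10-mer Agilent 4 × 180K arrays made double-stranded by primer extension, with gapped and ungapped 8-mers scored. Binding is the normalised enrichment score (E-score).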

GST-ANAC019 NAC domain = biological target: T2, GST-ANAC019 NAC domain (Arabidopsis thaliana, UniProt Q9C932 14-162); settings: protein: recombinant; tags: GST; chain copies: 2; dsDNA, one strand shown
T2 sequence: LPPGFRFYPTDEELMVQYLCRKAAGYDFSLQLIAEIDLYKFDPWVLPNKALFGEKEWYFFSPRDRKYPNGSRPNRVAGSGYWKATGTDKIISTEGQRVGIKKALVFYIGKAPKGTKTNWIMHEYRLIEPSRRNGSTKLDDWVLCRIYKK
In short: as §1

GST-ANAC055(1-171) = biological target: T3, GST-ANAC055(1-171) (Arabidopsis thaliana, UniProt Q9LDY8 1-171); settings: protein: recombinant; tags: GST; chain copies: 2; dsDNA, one strand shown
T3 sequence: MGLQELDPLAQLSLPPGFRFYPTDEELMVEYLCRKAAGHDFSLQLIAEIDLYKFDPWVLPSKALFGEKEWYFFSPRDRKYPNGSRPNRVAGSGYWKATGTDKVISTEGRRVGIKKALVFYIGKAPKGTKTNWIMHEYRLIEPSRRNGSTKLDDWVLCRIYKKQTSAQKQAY
In short: as §1

GST-ATAF1 NAC domain = biological target: T4, GST-ATAF1 NAC domain (Arabidopsis thaliana, UniProt Q39013 7-158); settings: protein: recombinant; tags: GST; chain copies: 2; dsDNA, one strand shown
T4 sequence: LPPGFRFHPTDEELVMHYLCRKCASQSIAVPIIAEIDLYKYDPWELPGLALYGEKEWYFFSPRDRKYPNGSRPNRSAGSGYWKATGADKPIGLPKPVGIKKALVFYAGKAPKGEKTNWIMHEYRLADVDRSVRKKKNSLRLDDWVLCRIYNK
In short: as §1

[1] = biological target: T5, GST-ANAC092(1-285) full length (Arabidopsis thaliana, UniProt Q9FKA0 1-285); settings: protein: recombinant; tags: GST; chain copies: 2; dsDNA, one strand shown
T5 sequence: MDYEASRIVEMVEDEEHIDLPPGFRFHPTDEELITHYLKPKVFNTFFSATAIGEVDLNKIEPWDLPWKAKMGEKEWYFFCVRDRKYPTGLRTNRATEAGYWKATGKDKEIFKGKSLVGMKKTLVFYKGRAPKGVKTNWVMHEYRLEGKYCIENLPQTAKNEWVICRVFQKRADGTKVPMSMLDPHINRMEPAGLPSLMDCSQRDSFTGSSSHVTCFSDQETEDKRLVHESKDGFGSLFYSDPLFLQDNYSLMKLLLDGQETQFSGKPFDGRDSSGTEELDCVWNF
In short: as §1

GST-NAP(1-166) = biological target: T6, GST-NAP(1-166) (Arabidopsis thaliana, UniProt O49255 1-166); settings: protein: recombinant; tags: GST; chain copies: 2; dsDNA, one strand shown
T6 sequence: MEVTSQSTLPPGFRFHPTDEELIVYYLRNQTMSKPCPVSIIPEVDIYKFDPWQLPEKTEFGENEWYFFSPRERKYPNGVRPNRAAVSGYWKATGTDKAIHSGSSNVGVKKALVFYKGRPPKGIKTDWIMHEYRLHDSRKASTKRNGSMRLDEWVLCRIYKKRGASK
In short: as §1

GST-NST2(1-184) = biological target: T7, GST-NST2(1-184) (Arabidopsis thaliana, UniProt Q9M274 1-184); settings: protein: recombinant; tags: GST; chain copies: 2; dsDNA, one strand shown
T7 sequence: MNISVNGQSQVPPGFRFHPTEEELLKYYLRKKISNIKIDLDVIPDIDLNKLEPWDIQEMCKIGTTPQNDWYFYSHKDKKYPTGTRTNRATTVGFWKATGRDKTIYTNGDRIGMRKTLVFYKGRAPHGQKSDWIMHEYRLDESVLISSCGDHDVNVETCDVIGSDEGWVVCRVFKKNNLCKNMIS
In short: as §1

GST-NTL8 NAC domain = biological target: T8, GST-NTL8 NAC domain (Arabidopsis thaliana, UniProt Q9XIN7 14-156); settings: protein: recombinant; tags: GST; chain copies: 2; dsDNA, one strand shown
T8 sequence: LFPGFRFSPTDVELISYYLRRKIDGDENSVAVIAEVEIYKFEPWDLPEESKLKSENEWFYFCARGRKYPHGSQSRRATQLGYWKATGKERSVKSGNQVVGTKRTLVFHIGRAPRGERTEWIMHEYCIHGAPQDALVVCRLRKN
In short: as §1

GST-SND1(1-203) = biological target: T9, GST-SND1(1-203) (Arabidopsis thaliana, UniProt Q9LPI7 1-203); settings: protein: recombinant; tags: GST; chain copies: 2; dsDNA, one strand shown
T9 sequence: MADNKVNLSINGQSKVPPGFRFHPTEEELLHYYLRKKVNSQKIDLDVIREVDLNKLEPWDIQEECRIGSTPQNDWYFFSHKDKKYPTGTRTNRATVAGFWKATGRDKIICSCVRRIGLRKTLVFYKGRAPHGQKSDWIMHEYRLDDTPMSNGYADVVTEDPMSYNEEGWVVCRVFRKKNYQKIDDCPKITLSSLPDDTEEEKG
In short: as §1

GST-VND3 NAC domain = biological target: T10, GST-VND3 NAC domain (Arabidopsis thaliana, UniProt Q9FH59 12-162); settings: protein: recombinant; tags: GST; chain copies: 2; dsDNA, one strand shown
T10 sequence: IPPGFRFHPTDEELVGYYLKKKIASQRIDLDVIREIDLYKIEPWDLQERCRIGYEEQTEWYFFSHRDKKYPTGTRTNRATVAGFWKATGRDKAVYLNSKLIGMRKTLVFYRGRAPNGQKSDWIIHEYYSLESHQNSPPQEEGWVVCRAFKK
In short: as §1

GST-VND7 NAC domain = biological target: T11, GST-VND7 NAC domain (Arabidopsis thaliana, UniProt Q9C8W9 9-158); settings: protein: recombinant; tags: GST; chain copies: 2; dsDNA, one strand shown
T11 sequence: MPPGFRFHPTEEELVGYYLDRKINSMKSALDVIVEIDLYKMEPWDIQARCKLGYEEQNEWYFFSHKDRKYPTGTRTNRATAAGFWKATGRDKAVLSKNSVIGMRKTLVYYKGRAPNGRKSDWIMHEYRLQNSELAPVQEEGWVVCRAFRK
In short: as §1

GST-NTL6(1-168) = GST-NTL6(1-168) (Arabidopsis thaliana, UniProt Q9SCK6 1-168); settings: protein: recombinant; tags: GST; chain copies: 2; dsDNA, one strand shown
Chain of GST-NTL6(1-168) (Q9SCK6 1-168): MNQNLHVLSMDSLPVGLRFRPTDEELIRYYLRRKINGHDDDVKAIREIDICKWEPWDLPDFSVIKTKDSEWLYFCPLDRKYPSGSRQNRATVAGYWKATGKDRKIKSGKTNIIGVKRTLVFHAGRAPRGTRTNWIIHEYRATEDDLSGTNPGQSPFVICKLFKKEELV
In short: as §1

GST-WRKY1(266-371) = GST-WRKY1(266-371) (Arabidopsis thaliana, UniProt Q9SI37 266-371); settings: protein: recombinant; tags: GST; dsDNA, one strand shown
Chain of GST-WRKY1(266-371) (Q9SI37 266-371): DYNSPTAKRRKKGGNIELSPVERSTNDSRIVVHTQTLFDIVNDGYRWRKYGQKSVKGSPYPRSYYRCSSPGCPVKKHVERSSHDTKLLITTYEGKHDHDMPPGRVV
In short: as §1

Sequence | binding signal (GST-ANAC092(1-176)) [E-score] | binding signal (GST-ANAC019 NAC domain) [E-score] | binding signal (GST-ANAC055(1-171)) [E-score] | binding signal (GST-ATAF1 NAC domain) [E-score] | binding signal [1] [E-score] | binding signal (GST-NAP(1-166)) [E-score] | binding signal (GST-NST2(1-184)) [E-score] | binding signal (GST-NTL8 NAC domain) [E-score] | binding signal (GST-SND1(1-203)) [E-score] | binding signal (GST-VND3 NAC domain) [E-score] | binding signal (GST-VND7 NAC domain) [E-score] | binding signal (GST-NTL6(1-168)) [E-score] | binding signal (GST-WRKY1(266-371)) [E-score]
ACGTTACG | 0.389 | 0.302 | 0.299 | 0.268 | 0.441 | 0.341 | 0.287 | 0.13 | 0.44 | 0.333 | 0.39 |  | 
CACGGAAC | 0.397 | 0.48 | 0.466 | 0.397 | 0.425 | 0.414 | 0.175 | 0.127 | 0.0702 | 0.446 | 0.478 |  | 
ACACGGCA | 0.481 | 0.485 | 0.479 | 0.446 | 0.481 | 0.457 | 0.245 | 0.0652 | 0.148 | 0.463 | 0.481 |  | 
AACACGTT | 0.375 | 0.262 | 0.284 | 0.228 | 0.426 | 0.259 | 0.222 | 0.132 | 0.202 | 0.281 | 0.203 |  | 
CGTCAACA | 0.149 | 0.0912 | 0.135 | 0.156 | 0.196 | 0.116 | 0.111 |  | 0.181 | 0.0753 |  | 0.0991 | 0.435
ATTTCTTA |  |  | 0.0799 | 0.19 | 0.185 |  | 0.126 |  | 0.225 | 0.0914 | 0.148 | 0.409 | 
GACACGGC | 0.235 | 0.42 | 0.351 | 0.278 | 0.387 | 0.237 |  | 0.0582 | 0.116 | 0.328 | 0.348 |  | 
CCTTACCC |  |  |  |  | 0.0872 |  |  | 0.404 | 0.167 | 0.0668 | 0.0637 | 0.366 | 
ACGCAACG | 0.46 | 0.327 | 0.23 | 0.27 | 0.463 | 0.387 | 0.3 | 0.113 | 0.461 | 0.278 | 0.316 |  | 
ACGCCATC | 0.421 |  | 0.098 | 0.0609 | 0.453 | 0.171 | 0.237 |  | 0.41 | 0.125 | 0.108 |  | 
AGTTGACG | 0.0881 | 0.0919 | 0.0862 | 0.213 |  | 0.0554 | 0.107 |  | 0.198 | 0.0565 |  |  | 0.43
CACGTTAG | 0.387 |  | 0.0916 | 0.13 | 0.412 | 0.0974 | 0.117 |  | 0.237 | 0.164 | 0.0853 |  | 
GTTAAGGA | 0.116 | 0.178 | 0.165 | 0.11 | 0.0916 |  | 0.16 | 0.273 | 0.276 | 0.176 |  | 0.424 | 0.0559
AAGTCAGA | 0.0562 | 0.0582 | 0.073 |  | 0.14 |  | 0.132 |  | 0.0642 | 0.166 |  | 0.0583 | 0.455
TTAAGAAA | 0.151 |  | 0.0935 | 0.195 | 0.227 |  | 0.142 | 0.273 | 0.367 | 0.0817 |  | 0.461 | 0.116
CTTCCTTA | 0.158 | 0.0721 |  |  | 0.104 |  | 0.151 | 0.223 | 0.21 | 0.0785 |  | 0.447 | 0.0845
ACGCTACC | 0.455 | 0.118 |  | 0.144 | 0.48 | 0.0969 | 0.34 |  | 0.475 | 0.0872 | 0.181 |  | 
